For 15 compounds, outcome, activation and Potency results are on record in PubChem BioAssay (NCATS).

“And” between values parts separate entries of the source, which are not always exact repeats. Equal values may be shown once. A number with no mark means an inactive call. Inconclusive results are not listed. The source made the active and inactive calls. Unless noted, calls follow the shape of the dose curve; as a rule, active = well fitted curve in the direction sought with a large enough effect; inconclusive = small, poorly fitted or top-dose-only effect, or another doubt; inactive = no such curve, though single readings can be large; an effect the other way counts as inactive or inconclusive.

The nature of assay [1]: Cell Viability - LYMP2-003 (AID 965).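 Also: cells exposed to compounds for 24 h before reading; 0% = DMSO only and full effect = 92 µM tetraoctylammonium bromide; nearly all actives have a fitted effect of over 50% in size.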 In a few lines:
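qHTS, human lymphoblastoid line, 2500 cells/well, complete medium. 24 h drug, 37 C. ATP-based luminescent readout; Hill-fit AC50.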

The nature of assay [2]: qHTS assay for small molecule activators of the nuclear factor-kappa B (NF-kB) signaling pathway (AID 651749; active = well fitted activation curve with a large enough effect in the signal ratio; the % refers to the signal ratio; also: % of control where 0% means no effect). Particulars: NF-kB-bla ME-180 cells, beta-lactamase FRET ratio, 16 h; stronger effect = higher value. In a few lines: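 ME-180 cells stably carrying a beta-lactamase reporter under an NF-kB response element were exposed to compound or DMSO vehicle for 16 hr at 37C, 5% CO2. Pathway activation was read by FRET, since reporter expression disrupts FRET.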
On the technique in general: qHTS replaces the single test concentration by a dilution series.

Assay [3] in a line: qHTS assay for small molecule activators of the human pregnane X receptor (PXR) signaling pathway (AID 720659; call rule not given here; also: 0% is about no effect).
The test system of the next assay is AS120. The assay is described as follows: qHTS profiling for inhibitors of Plasmodium falciparum proliferation (AID 504749). Also: nearly all actives have a fitted effect of over 60% in size. Also: potency is read from the fitted curve at half-maximal effect. Particulars: P. falciparum in erythrocytes, SYBR Green DNA, 72 h; series mostly up to 28.7 µM. In a few lines: (§1)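 P. falciparum-infected erythrocytes (0.3% parasitemia, 2.5% hematocrit final) were exposed to compounds for 72 h at 37 C in 5% CO2, then lysed with SYBR Green buffer overnight at room temperature; parasite DNA fluorescence was normalized to artemisinin and DMSO controls.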

For another assay, the system named is ATS189. The assay is described as above. Particulars: P. falciparum in erythrocytes, SYBR Green DNA, 72 h; series mostly up to 12.8 µM. In short, it runs like this:
as §1

A further assay relates to CP185. The assay is described as above. Particulars: P. falciparum in erythrocytes, SYBR Green DNA, 72 h; series mostly up to 12.8 µM. In short, it runs like this:
as §1

In the next assay the test system is CP192. Described as above. The settings on record: P. falciparum in erythrocytes, SYBR Green DNA, 72 h; series mostly up to 28.7 µM. In a few lines:
as §1

The test system of the next assay is CP194. The assay is described as above. Particulars: P. falciparum in erythrocytes, SYBR Green DNA, 72 h; series mostly up to 12.8 µM. In a few lines:
as §1

In a further assay the test system is CP203. The description is as above. The settings on record: P. falciparum in erythrocytes, SYBR Green DNA, 72 h; series mostly up to 12.8 µM. In short, it runs like this: as §1
The subject of a further assay is CP247. Described as above. The settings on record: P. falciparum in erythrocytes, SYBR Green DNA, 72 h; series mostly up to 12.8 µM. In short, it runs like this:
as §1

The subject of the next assay is CP291. Described as above. The settings on record: P. falciparum in erythrocytes, SYBR Green DNA, 72 h; series mostly up to 12.8 µM. In a few lines:
as §1

In another assay the test system is CP297. Described as above. The settings on record: P. falciparum in erythrocytes, SYBR Green DNA, 72 h; series mostly up to 12.8 µM. In a few lines: as §1
For another assay, the system named is CP305. The assay is described as above. The settings on record: P. falciparum in erythrocytes, SYBR Green DNA, 72 h; series mostly up to 12.8 µM. In a few lines:
as §1

Another assay has as its system DIV30. Described as above. Particulars: P. falciparum in erythrocytes, SYBR Green DNA, 72 h; series mostly up to 12.8 µM. In short, it runs like this:
as §1

Another assay has as its system P94_40. Described as above. The settings on record: P. falciparum in erythrocytes, SYBR Green DNA, 72 h; series mostly up to 12.8 µM. In a few lines: as §1
The next assay has as its system TAB109. Described as above. Particulars: P. falciparum in erythrocytes, SYBR Green DNA, 72 h; series mostly up to 12.8 µM. In a few lines:
as §1

The next assay deals with TAB113. The description is as above. The settings on record: P. falciparum in erythrocytes, SYBR Green DNA, 72 h; series mostly up to 12.8 µM. In short, it runs like this:
as §1

For another assay, the system named is W2. The description is as above. Particulars: P. falciparum in erythrocytes, SYBR Green DNA, 72 h; series mostly up to 12.8 µM. In short, it runs like this: as §1
The target in assay [4] is Cytochrome P450 3A4 (Homo sapiens) (UniProt P08684). The assay is described as follows: qHTS for inhibitors of CYP3A4 against the NCATS DSHEA and TCM libraries (AID 1919971).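 Also: % is scaled to controls: 0 for no effect and ±100 for the full control effect; inhibition lowers luminescence from luciferin made by CYP3A4.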 In short, it runs like this:
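Luminescent P450-Glo readout. Enzyme plus pro-luciferin substrate in manufacturer buffer (typically 100 mM KPO4); 15 min RT preincubation; 1x NADPH regenerating system, 30-45 min RT in the dark; detection reagent 30 min.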

For assay [5], the target named is Nuclear receptor subfamily 1 group I member 3 (Homo sapiens) (UniProt Q14994). The assay is described as follows: Primary qHTS for agonist of constitutive androstane receptor (CAR) against the NCATS DSHEA and TCM libraries (AID 1794839).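 Also: HepG2 cells expressing human CAR with a CYP2B6 reporter plus PK11195 antagonist; luciferase reporter luminescence read with ONE-Glo; 0% is about no effect.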 In short, it runs like this:
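Concentration–response screen in HepG2-CYP2B6-hCAR cells under 0.75 µM PK11195; 24 h exposure; luminescent reporter signal with multiplexed fluorescent viability.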

Sequence of Cytochrome P450 3A4 (Homo sapiens) (P08684 whole entry, looked up): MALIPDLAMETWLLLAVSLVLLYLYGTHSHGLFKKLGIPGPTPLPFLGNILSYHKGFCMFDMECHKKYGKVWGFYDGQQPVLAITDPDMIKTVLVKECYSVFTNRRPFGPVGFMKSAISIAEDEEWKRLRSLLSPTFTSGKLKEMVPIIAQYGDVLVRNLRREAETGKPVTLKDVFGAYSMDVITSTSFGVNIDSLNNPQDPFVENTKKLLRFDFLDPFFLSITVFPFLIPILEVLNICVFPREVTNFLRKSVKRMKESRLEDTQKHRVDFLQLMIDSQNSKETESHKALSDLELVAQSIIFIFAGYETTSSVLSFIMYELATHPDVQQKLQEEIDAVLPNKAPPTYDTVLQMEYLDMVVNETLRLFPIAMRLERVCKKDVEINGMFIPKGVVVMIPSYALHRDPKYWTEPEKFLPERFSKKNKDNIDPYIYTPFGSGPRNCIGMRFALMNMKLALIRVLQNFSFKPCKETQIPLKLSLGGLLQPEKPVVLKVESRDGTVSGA
Sequence of Nuclear receptor subfamily 1 group I member 3 (Homo sapiens) (Q14994 whole entry, looked up): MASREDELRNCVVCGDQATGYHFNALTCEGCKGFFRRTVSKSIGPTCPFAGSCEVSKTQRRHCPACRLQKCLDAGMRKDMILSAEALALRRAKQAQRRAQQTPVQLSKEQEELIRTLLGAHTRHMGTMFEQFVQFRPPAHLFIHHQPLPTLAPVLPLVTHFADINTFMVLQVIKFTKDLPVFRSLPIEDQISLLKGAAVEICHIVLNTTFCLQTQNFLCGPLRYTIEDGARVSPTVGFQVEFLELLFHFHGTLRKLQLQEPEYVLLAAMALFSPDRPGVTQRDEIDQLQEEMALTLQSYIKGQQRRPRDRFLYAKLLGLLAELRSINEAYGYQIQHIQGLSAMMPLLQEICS

`Cc1occc(=O)c1O`: the compound was classed as inactive in [1] and in assay [3]. Moreover, the activation in [2] is -0.401%.
For `C[N+](C)(C)CC(O)CC(=O)O` (centres undefined), the Potency result in the assay with AS120, in the assay with ATS189, in the assay with CP185, in the assay on CP192, with CP194 and in the assay on CP203 was “inactive” throughout. Further, the Potency entry in the assay with CP247, in the assay on CP291, with CP297, in the assay on CP305, with DIV30 and in the assay on P94_40 was “inactive” each time. In addition, the Potency entry in the assay with TAB109, in the assay with TAB113 and with W2 was “inactive” throughout.
Turning to `CN1[C@@H]2CC[C@H]1CC(OC(=O)[C@@H](O)c1ccccc1)C2` (some centres undefined), the Potency result with AS120, with ATS189, with CP185, with CP192, in the assay on CP194 and with CP203 was “inactive” in each case. Further, the Potency result with CP247, with CP291, with CP297, in the assay on CP305, with DIV30 and with P94_40 was “inactive” throughout. In addition, the Potency result in the assay on TAB109, with TAB113 and with W2 was “inactive” throughout.
Consider `NC(Cc1c[nH]c2ccccc12)C(=O)O` (centres undefined), for which the call in [4] was inactive.
For the compound `C=C[C@](C)(O)CCC=C(C)C`, the compound was classed as inactive in assay [5].
For `COc1ccc2ccc(=O)oc2c1`, the compound was classed as inactive in assay [5] and in assay [4].
Take `O=C(/C=C/c1ccc(O)c(O)c1)OC(Cc1ccc(O)c(O)c1)C(=O)O` (centres undefined): the result in [5] and in assay [4] was inactive.
Turning to `CC1=CC(=O)CC(C)(C)C1(O)/C=C/C(C)=C\C(=O)O` (centres undefined), the compound was classed as inactive in assay [1] and in assay [3]. Also, the activation in assay [2] was 1.73%.
Turning to `C[C@@H]1CCC[C@H](C)N1NC(=O)c1ccc(Cl)c(S(N)(=O)=O)c1`, the Potency result with AS120, in the assay with ATS189, in the assay with CP185, with CP192, with CP194 and in the assay on CP203 was “inactive” throughout. The Potency entry in the assay on CP247, in the assay with CP291, in the assay on CP297, with CP305, with DIV30 and with P94_40 was “inactive” throughout. For the same compound, the Potency result in the assay with TAB109, with TAB113 and with W2 was “inactive” each time.
Take `O=c1cc(-c2ccc(O)cc2)oc2cc(O[C@H]3OC(CO)C(O)C(O)C3O)cc(O)c12` (some centres undefined): the compound was called inactive in assay [4].
In the case of `CC(C)N1CCN(c2ccc(OC[C@@H]3CO[C@@](Cn4cncn4)(c4ccc(Cl)cc4Cl)O3)cc2)CC1`, the Potency entry in the assay with AS120, in the assay with ATS189, in the assay on CP185, in the assay on CP194, in the assay on CP203 and in the assay on CP247 was “inactive” in each case. For the same compound, the Potency result in the assay on CP291, in the assay with CP297, in the assay on CP305, in the assay on DIV30, in the assay on P94_40 and in the assay on TAB109 was “inactive” in each case. In addition, the Potency result in the assay on TAB113 and with W2 was “inactive” in each case.
With `O=c1ccc2ccc(O)cc2o1`, the result in assay [5] was inactive.
With `CN(C)CC/C=C1\c2ccccc2CSc2ccccc21`, the Potency entry in the assay with CP192 and in the assay on CP297 was “inactive” in each case. Further, in the assay on W2, the Potency was 1.28 µM (active).
Consider `C=C(C)[C@H]1CC=C(C)C(=O)C1`, for which the call in [1], in [5], in [4] and in [3] was inactive. The activation in [2] was -0.312% and 0.229%.
Turning to `COS(C)(=O)=O`, the call in assay [1] and in assay [3] was inactive. In addition, the activation in [2] is 0.279%.
